Only some compounds are listed: those with a hit (about 19% of all), similar ones and a draw of the others.
DT40 TDP1 CPT: qHTS for Inhibitors of human tyrosyl-DNA phosphodiesterase 1 (TDP1): qHTS in cells in presence of CPT; 12% of 420,000 active; Potency, µM (doses to about 46.2 µM), hits mostly inhibitors; AID 686979, 2013; chicken DT40 Tdp1-/-;hTDP1 cells + 20 nM CPT, ATP luminescence, 48 h; further: nearly all actives have a fitted effect of over 55% in size
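Chicken DT40 Tdp1-/- cells complemented with human TDP1, 400 cells/well, exposed to compounds plus 20 nM camptothecin for at least 48 h at 37 C; viability read as ATP content by CellTiter-Glo luminescence.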
IL-1B inflam inh: qHTS for Inhibitors of Inflammasome Signaling: IL-1-beta AlphaLISA Primary Screen | activity change, % at 57.5 µM | THP-1 LPS/ATP IL-1B secretion, AlphaLISA, 16 h; hits give low values | 4.7% of 360,000 active; in the data active means activity change below about -50%; inconclusive means mostly about -30% to -49%
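Secreted IL-1B measured by AlphaLISA bead assay after 16 h compound exposure of THP-1 cells; compounds (final up to 57.5 uM) added 1 h before LPS (250 ng/mL) and ATP (1.25 mM) stimulation; lower signal means less secretion.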
TDP1 cell noCPT: qHTS for Inhibitors of human tyrosyl-DNA phosphodiesterase 1 (TDP1): qHTS in cells in absence of CPT | 15% of 420,000 active | DT40 Tdp1-/- hTDP1 cells, no CPT, ATP luminescence, 48 h | AID 686978, 2013 | Potency, µM (doses to about 46.2 µM), hits mostly inhibitors; further: nearly all actives have a fitted effect of over 55% in size
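Luminescent ATP content (CellTiter-Glo) served as the growth readout. Knockout chicken DT40 cells expressing human TDP1 were exposed to compounds without camptothecin for a minimum 48 hr at 37 °C.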
ELG1 DNA repair: qHTS screen for small molecules that inhibit ELG1-dependent DNA repair in human embryonic kidney (HEK293T) cells expressing luciferase-tagged ELG1. HEK293T ELG1-luciferase reporter, luminescence, 16 h; DNA damage induced by 5-fluorouridine. Potency, µM (top dose mostly 46.1 µM), usual class: inhibitors. 2.3% of 330,000 active; further: nearly all actives have a fitted effect of over 55% in size
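In this reporter screen, reduction of luminescence relative to DMSO vehicle indicated activity. Compounds and 5-fluorouridine were added together to 2,000 cells per well, incubated for 16 hr at 37 °C, then developed with ONE-Glo.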
HT1080 IDH1KD tx: qHTS for induction of synthetic lethality in tumor cells producing 2HG: qHTS for the HT-1080-IDH1KD cell line; AID 686971, 2013; Potency, µM (doses to about 46.1 µM), hits mostly cytotoxic; 2% of 360,000 active; HT-1080 IDH1 knockdown viability, ATP luminescence, 48 h
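HT-1080-IDH1KD cells (IDH1 knocked down), 750/well in RPMI with 5% FBS, treated with compound 48 h at 37 degrees C. Viability by CellTiter-Glo luminescence, normalised to DMSO and no-cell wells; concentration-response curves classed.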
HT1080NT lethal: qHTS for induction of synthetic lethality in tumor cells producing 2HG: qHTS for the HT-1080-NT fibrosarcoma cell line. HT-1080-NT fibrosarcoma viability, CellTiter-Glo ATP luminescence, 48 h. Potency, µM (series often up to 46.1 µM), actives largely listed as cytotoxic. AID 686970, 2013. 1.6% of 360,000 active;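 further: NT is the 2HG producing partner of a matched IDH1 knockdown line; nearly all actives have a fitted effect of over 55% in size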
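HT-1080-NT fibrosarcoma cells (2HG-overproducing), 750 cells/well in RPMI with 5% FBS, dosed after 2 h and incubated 48 h at 37C. CellTiter-Glo luminescence normalized to DMSO and no-cell wells; concentration-response curves fitted and classed.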
Of the large screens only hits and unclear results are named; the others gave an inactive call. Unless noted, the call rests on the fitted dose curve; in most records, active means well fitted curve in the direction sought with a large enough effect; inconclusive means small, poorly fitted or top-dose-only effect, or another doubt; inactive means no such curve, though single readings can be large; an effect the other way counts as inactive or inconclusive.

O=C(Nc1ccc2nc(-c3cccs3)[nH]c2c1)c1cccs1	DT40 TDP1 CPT inconclusive, TDP1 cell noCPT 23µM, ELG1 DNA repair inconclusive, HT1080 IDH1KD tx inconclusive, HT1080NT lethal inconclusive
COc1cccc(CNC(=O)CS(=O)(=O)Cc2nc(-c3ccc(C)cc3)oc2C)c1OC	none
CCc1ccc(CNC(=O)c2nn(-c3ccc(C)cc3)c(=O)c3c2c2ccccc2n3C)cc1	none (no result: IL-1B inflam inh, ELG1 DNA repair, HT1080 IDH1KD tx, HT1080NT lethal)
CCC(CO)NC1=CC(=O)CCC1 (stereo unspecified)	none
COc1ccc(-c2nc(NC(=O)c3ccc(OCC(=O)Nc4ccc(F)cc4)c(OC)c3)sc2C)cc1	DT40 TDP1 CPT inconclusive, TDP1 cell noCPT 18µM, ELG1 DNA repair inconclusive, HT1080 IDH1KD tx 16µM, HT1080NT lethal 18µM
CCN1C(=O)N(C)[C@@H](c2ccccc2)C(C(C)=O)=C1C	none (no result: ELG1 DNA repair)
CCOC(=O)c1cc(-c2ccc(N3CCOCC3)cc2)nn1-c1ccccc1C(=O)O	none
O=C(Nc1ccc(F)cc1)C(c1ccncc1)N1CCN(CC(=O)N2CCCC2)CC1 (stereo unspecified)	none (no result: ELG1 DNA repair)
CN(CCCNC(=O)c1ccc(/C=N/O)nc1)CCCN(C)Cc1ccccc1	DT40 TDP1 CPT inconclusive, TDP1 cell noCPT 23µM
O=C(NCCc1nnc2n1CCN(Cc1cc3ccccc3o1)CC2)c1ccoc1	none (no result: IL-1B inflam inh, ELG1 DNA repair, HT1080 IDH1KD tx, HT1080NT lethal)
Brc1cccc(OCCCNC2CCCC2)c1	DT40 TDP1 CPT inconclusive, IL-1B inflam inh inconclusive, TDP1 cell noCPT 21µM
CNc1nc(N)c([N+](=O)[O-])c(Nc2ccccc2OC)n1	DT40 TDP1 CPT inconclusive, TDP1 cell noCPT 20.6µM, ELG1 DNA repair inconclusive
Cc1ccc(C2C3=C(NCCN=C3c3ccccc3)C(=O)N2c2ccccc2)cc1 (stereo unspecified)	DT40 TDP1 CPT 21µM, IL-1B inflam inh -63, TDP1 cell noCPT 23µM, ELG1 DNA repair inconclusive, HT1080 IDH1KD tx inconclusive, HT1080NT lethal 11µM
CCn1cc(C(=O)NCCC(C)C)c(=O)c2cc(S(=O)(=O)N3CCCCC3)ccc21	DT40 TDP1 CPT 23.1µM, TDP1 cell noCPT inconclusive
C=C1C(=O)c2sccc2C(c2ccc(OC)c(OC)c2)C1COC(C)=O (stereo unspecified)	DT40 TDP1 CPT 0.517µM, IL-1B inflam inh -101.2, TDP1 cell noCPT 0.231µM, HT1080 IDH1KD tx 2.31µM, HT1080NT lethal 2.59µM (no result: ELG1 DNA repair)
CC(=O)Nc1ccc(NC(=O)CC2SC(=O)N(CC(=O)c3ccccc3)C2=O)cc1 (stereo unspecified)	DT40 TDP1 CPT 18µM, TDP1 cell noCPT 21µM
CN(C)S(=O)(=O)c1ccc(C(=O)Nc2cccnc2)cc1	none
Cc1cc(C)c2c(c1)c(C)cc1nnc(SCc3ccccc3C#N)n12	TDP1 cell noCPT inconclusive (no result: IL-1B inflam inh, ELG1 DNA repair, HT1080 IDH1KD tx, HT1080NT lethal)
COc1cc(-c2cc(OC)c3c(C)oc(C)c3c(=O)c2)ccc1OC(=O)c1cccc(C)c1	DT40 TDP1 CPT 23.1µM, TDP1 cell noCPT 13µM (no result: IL-1B inflam inh, ELG1 DNA repair, HT1080 IDH1KD tx, HT1080NT lethal)
COc1ccccc1CC(=O)NCCN1CCCCC1	none
CCOc1ccc(NC(=O)CCSc2ccc(C)cc2)cc1	DT40 TDP1 CPT inconclusive, TDP1 cell noCPT 16.4µM
O=C(NCCc1ccccc1)C1CCN(Cc2cc3ccccc3n2Cc2cccc(Cl)c2)CC1	DT40 TDP1 CPT inconclusive, TDP1 cell noCPT 20.6µM (no result: IL-1B inflam inh, ELG1 DNA repair, HT1080 IDH1KD tx, HT1080NT lethal)
CSc1ncccc1C(=O)Nc1ccc(OC(F)(F)F)cc1	DT40 TDP1 CPT inconclusive, TDP1 cell noCPT 15µM
c1ccc2oc(-c3csc(NCC4CCCO4)n3)cc2c1 (stereo unspecified)	DT40 TDP1 CPT inconclusive, TDP1 cell noCPT inconclusive, ELG1 DNA repair inconclusive

Assay outcomes: PubChem, National Center for Advancing Translational Sciences (NCATS)
